Shiga inhibitor – A qHTS for Small Molecule Inhibitors of Shiga Toxin; AID 2315, 2010; inhibition, % at 38.7 µM; hit rate 9.2% among 290,000; Vero cells, Shiga toxin protein synthesis inhibition reporter; in the data active = inhibition mostly above about 28%, no sharp cut-off; inactive = mostly below about 43%; also: 0% is about no effect
Marburg entry inh – qHTS for inhibitors of binding or entry into cells for Marburg Virus; AID 540276, 2011; hit rate 1.8% among 300,000; Potency, µM (doses to about 37.8 µM), without a hit: at the top dose activity change, negative = inhibition, hits mostly inhibitors; Marburg virus pseudotyped entry inhibition, cell reporter; calls by dose curve; tested in HEK293 cells; also: potency is read from the fitted curve at half-maximal effect; % is scaled to controls: 0 for no effect and ±100 for the full control effect
AMA1 RON2 block – qHTS for Inhibitors of AMA1-RON; Towards Development of Antimalarial Drug Lead: Primary Screen; AlphaScreen AMA1-biotinylated RON2 peptide binding; Potency, µM (series often up to 58.2 µM), for inactives: at the top dose activity change, negative = inhibition, usual class: inhibitors; hit rate 0.2% among 360,000; AID 720542, 2013; active = well fitted inhibition curve with a large enough effect; inconclusive = small, poorly fitted or top-dose-only effect; inactive = no such curve, though single readings can be large or run the other way;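 also: potency is read from the fitted curve at half-maximal effect; 0% = vehicle wells and -100% = peptide control; nearly all actives have a fitted effect of over 45% in size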
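AMA1 (3D7) with his tag at 25 nM final met compounds first, then biotinylated RON2 peptide at 25 nM; detection used donor plus acceptor beads, 10 µg/mL apiece, read by AlphaScreen after 30 min at room temperature.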
Lassa entry inh – qHTS for Inhibitors of binding or entry into cells for Lassa Virus; Lassa virus pseudotype entry inhibition, cell reporter; Potency, µM (doses to about 37.9 µM), for inactives: at the highest dose activity change, negative = inhibition, actives largely listed as inhibitors; hit rate 1.2% among 300,000; AID 540256, 2011; calls by dose curve; tested in HEK293 cells; also: potency is read from the fitted curve at half-maximal effect; % is scaled to controls: 0 for no effect and ±100 for the full control effect; nearly all actives have a fitted effect of over 50% in size
Cycloheximide cs – Cycloheximide Counterscreen for Small Molecule Inhibitors of Shiga Toxin. AID 2314, 2010. max response, %. cell reporter, cycloheximide protein synthesis inhibition counterscreen. hit rate 12% among 300,000; in the data active = max response mostly above about 13%, no sharp cut-off; inactive = mostly below about 14%; also: read at 38.3 µM for the half of the compounds with a filed dose; 0% is about no effect
* = called active by the depositor; ? = inconclusive; . = no result shown; [ ] = remark or other dose. This excerpt belongs to a sample that is enriched for hits.

SMILES	Shiga inhibitor	Marburg entry inh	AMA1 RON2 block	Lassa entry inh	Cycloheximide cs
Fc1ccc(COc2ccc(/C=N/n3cnnc3)cc2)cc1	-39	11%	1%	9%	-7
COc1ccc(CCCC(=O)N/N=C/c2cccc(OC)c2O)cc1C	52*	?	68%	?	28*
CCOC(=O)N/N=C/c1c(C)nn(-c2ccccc2Cl)c1Cl	33	?	11%	?	27*
N#Cc1c(NC(=O)c2ccco2)sc2c1CCC2	-25	.	-4%	.	-4
COc1cc(CNCCN(C)C)c(Br)cc1OC1CCCC1	-7	.	30%	.	-1
Cc1ccc(C(=O)/C=C/c2c[nH]c3ccccc23)cc1	148*	11%	-3%	-5%	52*
O=C(N/N=C/c1ccc(N2CCOCC2)o1)c1cccc([N+](=O)[O-])c1	13	?	53%	1%	1
Cc1nn(-c2ccc(N3CCOCC3)nn2)c(C)c1CCC(=O)Nc1ccc(F)cc1	10	.	-12%	.	21*
COC(=O)c1ccc(OC)c(Cn2c(=O)n(-c3cccc(Cl)c3)c(=O)c3c4c(sc32)CN(C(C)=O)CC4)c1	.	-1%[46.1 µM]	.	16%[46.1 µM]	.
O=C(c1cc(Cl)ccc1[N+](=O)[O-])N1CCc2ccccc2C1	-7	2%	-2%	4%	-2
CSc1cccc(CNC(=O)C2CCC(=O)N(Cc3cccc(C(F)(F)F)c3)C2)c1 (stereo not given)	86*	.	6%	.	22*
CCN(C(=O)CSc1nnc(-c2ccccc2OC)n1N)c1c(N)n(Cc2ccccc2)c(=O)[nH]c1=O	.	.	-12%	.	.
CCOC(=O)c1nn(-c2ccc(C)c(C)c2)cc1O	94*	-2%	-1%	10%	42*
Cc1ccc(C)c(NC(=O)COC(=O)c2cc3ccccc3oc2=O)c1	.	.	-1%	.	.
CCc1cccc(NC(=O)Cn2nc(C)c3sc4ccccc4c3c2=O)c1	.	1%[46.1 µM]	.	-28%[46.1 µM]	.
CSc1ccc(C2N=C(c3ccccc3)NO2)cc1 (stereo not given)	114*	?	57%	6%[46.1 µM]	41*
CC(=O)Nc1ccc(/C=C(\C#N)C(=O)NCc2ccccc2)cc1	-5	?	1%	7%	-5
CC(=O)Nc1ccc2oc(-c3ccccc3)nc2c1	93*	.	4%	.	41*
COc1ccc2[nH]c(C(=O)NCCCn3ccnc3)cc2c1	-5	-43%	9%	?	-2
Cc1ccnc(NC(=O)CCCc2c[nH]c3ccccc23)c1	46*	11%[46.1 µM]	-8%	0%[46.1 µM]	23*
CCOC(=O)c1c(C)[nH]c(C)c1S(=O)(=O)N1CCC(C(=O)Nc2ccccc2CC)CC1	.	.	.	-6%[46.1 µM]	.
Cc1ccc(NC(=O)NC2CCCCC2)cc1Cl	59*	-3%	3%	?	34*
C/C(=C\C(=O)c1ccccc1)Nc1ccc2c(c1)OCO2	50*	-2%	-7%	1%	37*
CCCCN1CCc2c([nH]c3ccc(C)cc23)C1=O	132*	23%	-13%	?	70*
CCN1CCN(CC(=O)Nc2ccc3c(c2)OCCO3)C(=O)C1=O	7	.	15%	.	-3
SMILES	Shiga inhibitor	Marburg entry inh	AMA1 RON2 block	Lassa entry inh	Cycloheximide cs
O=C(Nc1cccc([N+](=O)[O-])c1)C(=O)N1CCCCC1	69*	.	3%	.	43*
COCCCNC(=O)c1csc([C@H]2C[C@H](O)[C@@H](CO)O2)n1	.	.	17%	.	.
CCCN1CCC(=O)N(CCO)CC1	-3	.	8%	.	-1
COCCCNc1ncnc2ccc(C)cc12	39*	-27%	35%	-23%	15*
CC(C)C(=O)Nc1cccc(-c2nc3ncccc3o2)c1	.	.	-2%	.	10
CCN1CCc2nc(NC(=O)c3ccc4c(c3)OCCO4)sc2C1	98*	1%	1%	?	33*
O=C(NCCc1ccccc1)c1ccc(-c2ccccc2C(F)(F)F)o1	-9	4%	-8%	?	1
O=C1NC(=S)N/C1=C/C=C/c1ccccc1	35	4%[46.1 µM]	-18%	-3%[46.1 µM]	43*
Cc1nn(-c2ccccc2)c2c1N(CCCC(=O)NC(C)c1ccccc1)C(=O)CS2 (stereo not given)	.	.	.	-25%[46.1 µM]	.
O=C(/C=C/c1ccc([N+](=O)[O-])cc1)c1ccco1	-3	.	6%	.	-3
CC(C)=CC(=O)N1CC[C@@H](N2CCN(c3ccccc3F)CC2)[C@H](O)C1	-16	?	18%	14%	-3
Cc1oc(-c2ccc(C(=O)NCCC(C)C)cc2)nc1CS(=O)(=O)c1ccccc1	.	.	.	-6%[46.1 µM]	.
CC(C)(C)c1ccc(S(=O)(=O)NCc2ccccn2)cc1	48	15%	40%	6%	18*
CSc1nc2ncc(-c3ccsc3)c(N)n2n1	62*	5%[46.1 µM]	9%	30%	49*
COc1ccc(N2CCC(CNC(=S)Nc3cc(C)cc(C)c3)C2)cc1 (stereo not given)	15	?	6.3µM*	-27%	8
O=C(N[C@@H](Cc1ccccc1)C(=O)CCl)OCc1ccccc1	.	16µM*	0%	3.3µM*	.
O=C(/C=C/c1cccs1)c1ccc(Br)cc1	31	2%	-2%	27%	40*
c1ccc(-c2noc(-c3cccnc3)n2)nc1	80*	1%	24%	-23%	42*
CCOC(=O)N/N=C(C)/C=C/c1ccccc1	16	19%	1%	-1%	28*
Cc1ccc(C(=O)c2coc3ccc(O)cc23)cc1	41*	.	-4%	.	34*
C=Cc1cccc(NC(=O)COc2ccccc2)c1	41	18%	17%	8%	35*
COc1ccc(NC(=O)c2onc(C)c2Cl)cc1OC	49*	-5%	4%	.	51*
CCN(C(=O)C1=COCCO1)c1nc2c(C)cccc2s1	.	?	7%	?	.
O=C(/C=C/c1ccc([N+](=O)[O-])cc1)NCc1cccs1	13*	?	0%	?	38*
Cc1cc(C)nc(N/N=C/c2sccc2C)n1	77*	?	39%	1%	26*
Cc1cc(C)c(COc2ccc(/C=N/n3c(C)n[nH]c3=S)cc2)c(C)c1	30*	7%	11%	-17%	9
Cc1[nH]cnc1CSCc1ccc(F)cc1	31*	?	-8%	?	49*
O=C1NN(c2ccc(F)cc2)C(=O)/C1=C\c1cnn(-c2ccccc2)c1	-3	.	.	.	-1

Bioassay records (PubChem)
